Experimental data as given in PubChem BioAssay (NCI).
The panel holds about 83,000 compounds, 20% with a hit somewhere; the sample as a whole holds those more often.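 Testing used 96-well plates and a 48-hour single-concentration exposure. Example: -40 means 40% of the starting cells died.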 Unmarked numbers belong to inactive results. Active and inactive are the calls of the source. Rule for the calls: active = growth percent below 10; inactive = the rest.

Assays:
Assay in all cases: NCI-60 one-dose screen, 48 h (100 = growth as untreated, 0 = no growth, -100 = all killed)
Conditions in all cases: 10 µM
NCI-H226 lung = test system: NCI-H226 lung
HOP-62 NSCLC = test system: HOP-62 NSCLC
NCI-H460 lung = test system: NCI-H460 lung
HOP-92 NSCLC = test system: HOP-92 NSCLC
NCI-H522 lung = test system: NCI-H522 lung
A549/ATCC NSCLC = test system: A549/ATCC NSCLC
COLO 205 colon = test system: COLO 205 colon
DU-145 prostate = test system: DU-145 prostate
K-562 leukemia = test system: K-562 leukemia
MDA-MB-231 breast = test system: MDA-MB-231 breast
SF-268 CNS = test system: SF-268 CNS
SF-295 CNS = test system: SF-295 CNS
SF-539 CNS = test system: SF-539 CNS
UACC-257 melanoma = test system: UACC-257 melanoma
M14 melanoma = test system: M14 melanoma
786-0 renal = test system: 786-0 renal
MALME-3M melanoma = test system: MALME-3M melanoma
RXF 393 renal = test system: RXF 393 renal
NCI-H322M lung = test system: NCI-H322M lung

SMILES	growth (NCI-H226 lung)	growth (HOP-62 NSCLC)	growth (NCI-H460 lung)	growth (HOP-92 NSCLC)	growth (NCI-H522 lung)	growth (A549/ATCC NSCLC)	growth (COLO 205 colon)	growth (DU-145 prostate)	growth (K-562 leukemia)	growth (MDA-MB-231 breast)	growth (SF-268 CNS)	growth (SF-295 CNS)	growth (SF-539 CNS)	growth (UACC-257 melanoma)	growth (M14 melanoma)	growth (786-0 renal)	growth (MALME-3M melanoma)	growth (RXF 393 renal)	growth (NCI-H322M lung) [%]
COc1ccccc1N1CCCSC1=Nc1ccccc1	107%	-5.39% (active)	99.7%	68.4%	71.9%	99.2%	104%	99.7%	78.4%	101%	99%	80.2%	98.9%	43.7%	63.3%				
COc1cccc(N=Nc2cccc(OC)c2)c1	90.5%	82.6%	103%	84%	73%		107%	112%	87.8%	84%	103%	92.8%	95.4%	90.9%	90.7%	91.3%	101%	91.2%	
Cc1cn(-c2cc(F)cc(NC(=O)c3ccc(C)c(Nc4nccc(-c5cccnc5)n4)c3)c2)cn1	-12.3% (active)		20.1%	-22% (active)	11.5%	19.3%	70.9%	65.4%		6.14% (active)	67.3%		-39.8% (active)	23.1%	60.2%	-6.06% (active)		-1.37% (active)	
NNC(=O)Oc1c(Cl)cc(Cl)cc1[N+](=O)[O-]	106%	94.6%	110%	115%	96.9%	96.9%		103%	102%	113%	102%	103%	105%	104%	101%	105%	94.4%	113%	
O=S(=O)(NCCCNc1nccc(-c2cn(-c3ccccc3)nc2-c2ccc(Cl)c(O)c2)n1)c1ccccc1	76.3%		46.3%		65.6%	37.3%	69.4%	81.4%	65%	71.6%	68.5%	63.2%	88.9%		60.7%	68%	125%	74.2%	
COc1ccc(N=Nc2cc(OC)c(OC)c(OC)c2)cc1	92.4%	66.9%	87.5%	79.4%	57%	73%	87.2%	97.3%	69.4%	89.4%	91.3%	83.6%	82.6%	84.9%		98.2%	77.9%	86%	
CCN(CC)CCN1c2nc3ccccc3cc2Sc2cc3ccccc3nc21	-10.6% (active)	12.8%	-95.2% (active)	-12.9% (active)	-69.4% (active)		-73.9% (active)		-69.1% (active)	-0.0354% (active)	12.2%	-49.2% (active)	-100% (active)	8.34% (active)	-65% (active)	-40% (active)			
Cc1cc(SC#N)cc(C(C)(C)C)c1O	102%	100%	104%	81.7%		81.9%	101%	110%	91.3%	113%	103%	102%	95.6%	94.1%	90.3%	101%	85.8%	118%	
Cc1ccc(S(=O)(=O)N/N=C2\CCCc3ccccc32)cc1	90.9%	108%	96.7%	99.5%	103%	101%		114%	97.2%	108%	102%	104%	108%	93.8%	118%	116%	105%	103%	
CC(=O)N[C@H](C(=O)N[C@@H](CCCNC(=N)N)C(=O)N[C@@H](CCCCN)C(=O)N[C@@H](CCCNC(=N)N)C(=O)N[C@]1(C)CCCCCC/C=C\CCC[C@@](C)(C(=O)N[C@@H](CCCNC(=N)N)C(=O)N[C@@H](CCC(=O)O)C(=O)N[C@@H](CC(C)C)C(=O)N[C@H](C(=O)N[C@@H](CCC(=O)O)C(N)=O)C(C)C)NC(=O)[C@H](CCC(N)=O)NC(=O)[C@H](CC(C)C)NC(=O)[C@H](CC(C)C)NC(=O)[C@H](CCCNC(=N)N)NC(=O)[C@H](CCCNC(=N)N)NC(=O)[C@H](CC(C)C)NC1=O)C(C)C	9.55% (active)		-9.29% (active)	-63.6% (active)	28.7%	12.4%	-29.5% (active)	-72.7% (active)	-18.8% (active)	-39.5% (active)	-51.5% (active)	14.3%	-47% (active)		-41.9% (active)	-51.4% (active)	-28.7% (active)	-51.5% (active)	
CCOC(=O)C(C)(c1ccccc1)c1ccccc1	100%	95%	106%	98.6%	94.8%	92.9%	120%	106%	113%	111%	104%	102%	97.7%	93.5%	102%	119%	112%	123%	
COc1cc(C(=O)/C=C/c2c[nH]c3ccccc23)cc(OC)c1OC	55.6%		8.04% (active)	39.2%	-27% (active)	17.7%	-65.1% (active)	5.54% (active)	11.3%	13%	20.3%	16.9%	-1.84% (active)			12.2%	52.5%	43%	
COc1ccc(-c2nn(-c3cccc(Cl)c3)cc2-c2cc(-c3ccccc3)[nH]c(=O)c2C#N)cc1	24%			-28% (active)	44%	39.7%	60.7%	47.1%	44.9%	-8.6% (active)	34.8%	-36% (active)	-45.9% (active)	75.5%	32.5%	6.65% (active)	24.7%	-25.6% (active)	
CCOC(=O)C1=CSC2=NC3=C(CCC/C3=C\c3ccc(Cl)cc3)C(c3ccc(Cl)cc3)N12 (stereo not given)	92.2%	115%	102%	96.2%	93.5%	96.5%	105%	92.7%	92.7%	94.5%	90.8%	104%	103%	85.7%	92.5%	101%	103%	78.8%	
Nc1ccccc1NC(=O)c1ccc(CCCC(=O)Nc2ccc(C3CC3N)cc2)cc1 (stereo not given)					-34.4% (active)	34.8%	-5.7% (active)	38.7%	25.4%	47.5%	32.6%	22.1%	30.9%		27%	38.8%	21.7%	20.8%	
CCCCN(CCCC)C(=O)[C@H](CC)[C@@H]1CC[C@@H](C)[C@@H]([C@H](C)[C@@H](O)[C@@H](C)C(=O)[C@H](CC)C2O[C@]3(C=C[C@@H](O)[C@]4(CC[C@@](C)([C@H]5CC[C@](O)(CC)[C@H](C)O5)O4)O3)[C@H](C)C[C@@H]2C)O1 (stereo not given in full)	-2.42% (active)	7.81% (active)		-25.6% (active)	-18.4% (active)	9.11% (active)	-77.6% (active)	35.4%	14.1%	-25.3% (active)	19.6%	-10.4% (active)	16.9%	0.418% (active)	14.2%	17.4%	-15.8% (active)	-3.81% (active)	
CC(C)(C)OC(=O)N1CCc2c(sc3ncnc(N/N=C/c4cccc(Br)c4)c23)C1	67.3%	45.1%	20.9%	75.6%	34.2%		13.1%	62.4%	19.3%	49.9%	63.9%	64.7%	53.3%	80.8%	43%	50.7%	66.9%	63.5%	
NC1=CC(=O)C(=O)c2cccnc21		80.2%		149%	59.8%	43.9%	98.7%	28.3%	88.4%	83.9%	90.4%	77.3%	101%	64.4%	32.1%	99.7%	-0.873% (active)	83.5%	
COc1ccc(CCN2CCC(Nc3nc4ccccc4n3Cc3ccc(F)cc3)CC2)cc1	60%		1.57% (active)	-20.1% (active)		28.7%	-65.7% (active)	46.4%		-31.5% (active)	27.7%	-85.7% (active)	-81% (active)	-81.7% (active)	-99.4% (active)	-96.5% (active)	-79.5% (active)	-67.8% (active)	
CCn1c(SC/C(=N/O)c2ccccc2)nnc1-c1ccccc1	108%		102%	62.5%	112%	101%		107%	86%	94.6%	108%	109%	93.7%	104%	109%	105%	98.6%	117%	
O=C(O)c1cn(C2CC2)c2cc(N3CCN(C(=O)c4cc(-c5ccc(Cl)cc5)nc5ccccc45)CC3)c(F)cc2c1=O	92.3%	82.1%	96.1%	90.1%	86.4%	94.4%	110%	105%	83.7%	76.3%	89%	91.3%	93.8%	107%	84.4%	88.3%	107%	73.6%	
O=C(N/N=C/c1cc([N+](=O)[O-])ccc1O)c1cccc2ccccc12	42.6%				21.9%	54.8%	48.9%	45.2%	30.3%	40.9%	39.8%	26.4%	22.9%	23.5%	34.5%	36.5%	53.7%	46.5%	45.4
COc1cc(-c2nn(-c3ccc(NC(=O)NCCCNC(=O)c4ccccc4)cc3)cc2-c2ccncc2)ccc1Cl	56.1%	41.5%	6.81% (active)	-0.43% (active)	3.7% (active)	26%	-43.4% (active)	20.6%	12.4%	19.1%	37.6%	0.436% (active)	-10.5% (active)	63.3%	12.2%	14.8%	47.3%	25.2%	
Cn1c2ccccc2c2c3[nH][nH]c(=O)c3c3c4ccccc4[nH]c3c21	65.8%		-28.2% (active)		4.72% (active)	56.9%	59%	10.5%	32.3%	19.8%	25%	81.3%	-20.8% (active)		17.4%	23%	92.3%	-36.7% (active)	
COc1ccc(/C=C2/SC(=S)NC2=O)c(OC)c1OC	81.6%	69.2%	90.3%	36.8%	73.3%	79.5%	105%	97.9%	84%	62.7%	80.5%	76.5%	83.2%	88.9%	87.4%	87.9%	65.7%	81.5%	
